Data on 40 compounds can be found in PubChem BioAssay (Tox21).

“And” between values parts separate entries of the source, which are not always exact repeats. Equal values may be shown once. Inconclusive results are not listed. A call without a number means that no potency is given here. Some compounds were tested as several samples or in several runs, with calls that do not always agree. The source made the active and inactive calls. Calls come from the whole dose curve; as a rule, active = well fitted cell-killing curve with a large enough effect in the repeat runs; inconclusive = weak or mixed curves, or effect the other way; inactive = flat fitted curve, though single readings scatter.
Potency is the fitted concentration of half-maximal effect.

The nature of this assay: Nuclear factor erythroid 2-related factor 2/antioxidant responsive element (Nrf2/ARE) small molecule agonists: qHTS cell viability counter screen in human keratinocytes (AID 1919968). Note: nearly all actives have a fitted effect of over 55% in size. As to conditions: KeratinoSens HaCaT ARE cells viability, CellTiter-Fluor, 24 h; series mostly up to 92.4 µM. In outline: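 Cytotoxicity was multiplexed with the Nrf2/ARE luciferase assay in the same wells. Stably transfected HaCaT keratinocytes were treated with test compounds for 23 h at 37 C. Cell viability was then measured by CellTiter-Fluor fluorescence.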
Background: Quantitative high-throughput screening tests each substance at several concentrations.
For `N#Cc1ccccc1`, the Potency entry was “inactive”. Consider `C=C(CC(=O)O)C(=O)O`, for which the Potency result was “inactive”.

As to `O=C(OCC1CCC2OC2C1)C1CCC2OC2C1` (stereo not given), the Potency entry is “inactive”. Take `CC(=O)NS(=O)(=O)c1ccc(N)cc1`: the Potency result was “inactive”. To `Cc1cc(CC(=O)O)n(C)c1C(=O)c1ccc(Cl)cc1` belongs “inactive”; to `CCCCNS(=O)(=O)c1ccccc1`, “inactive”; to `C[C@]12C=CC(=O)C=C1CC[C@H]1[C@@H]3C[C@@H](O)[C@](O)(C(=O)CO)[C@@]3(C)C[C@H](O)[C@@]12F`, “inactive”. In the case of `Cc1cc(C)c(O)c(C)c1` it was “inactive”; in that of `Nc1ccc(S(=O)(=O)Nc2cnc3ccccc3n2)cc1`, “inactive”; in that of `COC(=O)[C@H]1[C@H]2C[C@@H]3c4[nH]c5cc(OC)ccc5c4CCN3C[C@H]2C[C@@H](OC(=O)c2cc(OC)c(OC)c(OC)c2)[C@@H]1OC`, 48.5 µM (active) and inactive. In the case of `CN(C)c1ccc(C(=C2C=CC(=[N+](C)C)C=C2)c2ccccc2)cc1` it was 4.33 µM (active) and 6.68 µM (active); in that of `c1ccc2cc(Nc3ccc(Nc4ccc5ccccc5c4)cc3)ccc2c1`, “inactive”; in that of `COCCc1ccc(OCC(O)CNC(C)C)cc1` (stereo not given), “inactive”. Consider `COc1ccc([C@@H]2CC(=O)c3c(O)cc(O[C@@H]4O[C@H](CO[C@@H]5O[C@@H](C)[C@H](O)[C@@H](O)[C@H]5O)[C@@H](O)[C@H](O)[C@H]4O)cc3O2)cc1OC`, for which the Potency entry was “inactive”. In the case of `CC(=O)N[C@@H](CS)C(=O)O` it was “inactive”. With `OCC1CCCO1` (stereo not given), the Potency entry is “inactive”.

For `CC(=O)OCc1ccc2c(c1)OCO2`, the Potency result was “inactive”. `Cc1cc(C)c(C)cc1C`: the Potency entry was “inactive”. In the case of `Oc1c(Cl)cc(Cl)c(Cl)c1Cl`, the Potency entry is “inactive”. Take `CC1(C)C(=O)N(Cl)C(=O)N1Cl`: the Potency result was “inactive”.

Turning to `Cc1ccc(C)c(O)c1`, the Potency result is “inactive”. In the case of `NC(N)=S` it was “inactive”. To `CCCCCCCCCCO` belongs “inactive”. In the case of `OCCOCCOCCOCCO` it was “inactive”; in that of `O=c1cc[nH]c(=S)[nH]1`, “inactive”; in that of `CCCCCCCCCCCCCC(=O)O`, “inactive”. Consider `O=S(=O)(O)c1ccc2cc(O)ccc2c1`, for which the Potency result is “inactive”. In the case of `Oc1ccc(Cc2ccccc2O)cc1` it was “inactive”; in that of `ClC1=C(Cl)C(Cl)(Cl)C(Cl)=C1Cl`, “inactive”. As to `CC1(C)[C@@H]2CC[C@@]1(C)C(=O)C2`, the Potency entry was “inactive”.

Consider `CCOC(=O)CC(=O)OCC`, for which the Potency entry is “inactive”.

As for `CCCCOCCOCCOC(C)=O`, the Potency result was “inactive”. In the case of `CCn1c2ccccc2c2cc(N)ccc21` it was “inactive”; in that of `CC(=O)CC(=O)N(C)C`, “inactive”; in that of `C=CCCCCCCCCCC`, “inactive”.

For `CC1=C(/C=C/C(C)=C/C=C/C(C)=C/C(=O)O)C(C)(C)CCC1`, the Potency entry is “inactive”.

For `CCCCCNCCCCC`, the Potency entry was “inactive”. To `O=C(CC(C(=O)OC1CCCCC1)S(=O)(=O)O)OC1CCCCC1` (stereo not given) belongs “inactive”; to `CN(C)CCOC(=O)COc1ccc(Cl)cc1`, “inactive”; to `CCCN(CCC)C(=O)SCC`, “inactive”.
